# The full list was thinned out, with hits kept by preference.
# KDM5B inh – inhibitors of human KDM5B histone demethylase; KDM5B demethylase, FDH-coupled NADH fluorescence (FDH is formaldehyde dehydrogenase); Potency, µM (highest dose often 57.7 µM), most hits filed as inhibitors; Q9UGL1; 220,000 compounds, 2.6% hits; AID 1347165; active = well fitted inhibition curve with a large enough effect; note: 0% is about no effect; nearly all actives have a fitted effect of over 70% in size
#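 Measured: NADH fluorescence change, 30 min, RT. System: KDM5BΔAP 200 nM final, H3K4me3 peptide, α-KG, Fe(II), ascorbate, NAD⁺ plus FDH, pH 7.5 HEPES. Compounds: titrated, 10 min pre-incubation with enzyme.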
# The depositor's hits bear a star; i = inactive. Potency is the fitted concentration of half-maximal effect.
SMILES,KDM5B inh
CC(C)Cc1ccc(C(C)NC(=O)CCNC(=O)C(C)(C)C)cc1 (centres undefined),i
CCC(NC(=O)c1ccc2nc(-c3ccc(F)cc3)cn2c1)c1ncc(C)[nH]1 (centres undefined),25µM*
CNC(=O)c1ccc2cc[nH]c2n1,i
O=C(NC[C@H]1O[C@H](Cc2cc(-c3ccc(F)cc3)on2)CC[C@@H]1O)c1ccncc1,i
C[C@H](O)c1onc(-c2ccc(F)cc2)c1C(=O)NC1CCC1,i
Cc1ccc(NC(=O)O[C@@H]2CC[C@]3(C)C(CC[C@@H](O)[C@H]3CC(=O)N3CCCC3)[C@]2(C)CO)cc1 (some centres undefined),i
COCCOCc1nc(C2CCN(C(=O)c3cc(C)n(C)n3)C2)no1 (centres undefined),i
COc1ccc(OCC2(C)COc3ccc(C(=O)Nc4ccccc4)cc3N2)cc1 (centres undefined),28µM*
O=C(N[C@H]1CO[C@H]2[C@@H]1OC[C@H]2OCc1ccccc1)c1ccccc1,i
O=C(N[C@H](c1cccs1)C1CC(O)C1)c1cccc(-n2cccn2)c1 (some centres undefined),i
CCC(C)Nc1nc(-c2ccccn2)nc2ccccc12 (centres undefined),i
COc1ccccc1CC(=O)N1CCCc2ncc(C(=O)NCc3cccc(F)c3)cc21,i
CCOCC(=O)N[C@@H]1CN(c2ccncn2)C[C@H]1CN(C)C,i
c1ccc(-n2cc(CN3CCCCC3c3ccccn3)nn2)cc1 (centres undefined),28µM*
Cc1[nH]c(=O)c(C#N)cc1C(=O)N1CCCC2(CCC(=O)N(C3CC3)C2)C1 (centres undefined),28µM*
CC(C)CCNC(=O)c1cc2cc(N(C)S(C)(=O)=O)ccc2s1,i
O=C(Nc1cc(F)ccc1Cl)c1cnc(-c2ccccc2)nc1-c1ccncc1,i
COc1ccc2[nH]c(=O)c(CN3CCOC(CN)C3)cc2c1 (centres undefined),25µM*
COc1ccccc1C(=O)N/C(=C\c1ccccc1)C(=O)O,i
COc1ccc(C(=O)Nc2c(C)cccc2C(C)C)cc1F,i
CSCc1ccc(C(=O)N2CCCC(c3nccn3CC3CC3)C2)o1 (centres undefined),i
Cc1ccc(C)c(C(=O)N2CCOC(CCCc3ccccc3)C2)c1 (centres undefined),i
Cc1ccc(C(=O)NCc2cccnc2N(C)C2CCCCC2)cn1,i
CN(C)c1ncc2c(n1)C(C)(C(=O)NCc1cccc(Cl)c1)CCC2 (centres undefined),40µM*
Cc1oc(-c2nc(C#N)c(NCc3cccnc3)o2)cc1S(=O)(=O)N(C)c1ccccc1,i
SMILES,KDM5B inh
Cc1ccc(OCc2nc(C3CN(C(=O)c4cc(C)n(C)n4)C3)no2)cc1,i
CC(=O)Nc1ccc(NC(=O)c2cc3sc(C)c(CN4CCCCC4)c3[nH]2)cc1,i
COc1ccc(-c2ccnc3nc(CCc4ccccc4)nn23)cc1OC,22µM*
COc1cccc(NC(=O)O[C@@H]2CC[C@]3(C)C(CC[C@@H](O)[C@H]3CC(=O)N3CCCC3)[C@]2(C)CO)c1 (some centres undefined),i
COc1cc(C(=O)OCc2cc(=O)n3nc(C4CCCCC4)sc3n2)cc(OC)c1OC,i
CC1CCN(C(=O)c2cc(-c3ccncc3)nc3ccccc23)CC1,i
CC(=O)Nc1cccc(-c2nccc3c(=O)cc(N4CCOCC4)oc23)c1,35µM*
CN(CCSc1ccc(Cl)cc1)Cc1nc2ccccc2c(=O)[nH]1,i
COc1ccc(OC)c(Nc2ncncc2-c2nc(-c3ccccc3)no2)c1,i
NC(=O)c1ccccc1NC(=O)c1ccccc1-c1ccccc1,i
O=C(NCc1ccco1)C(c1ccccc1)c1ccccc1,i
CC(C)n1cc2cc(C(=O)NCc3ccccn3)sc2c1,25µM*
COc1cc(/C=C/C(=O)c2c(O)c3ccccc3oc2=O)cc(OC)c1OC,i
Cc1ccc(CNC(=O)C2CCCCC2)s1,i
O=C1Nc2ccc(-c3ccc(Cl)cc3)cc2C(=O)N2CCN(C(=O)c3cccs3)C[C@H]12,i
O=C(Cn1ccn2nc(-c3ccccc3)c(CO)c2c1=O)Nc1cccc(F)c1,18µM*
N#C/C(=C/c1ccccc1OC(F)F)C(=O)O,i
Cc1noc(-c2cccn3c(CNC(=O)c4ccoc4)nnc23)n1,28µM*
c1ccc(-c2noc(-c3cncnc3N3CCSCC3)n2)cc1,i
Cc1sc(N2CCOCC2)nc1-c1ccc(NS(C)(=O)=O)cc1,i
O=C(c1ccc(N2C(=O)c3ccccc3C2=O)cc1)N1CCCCC1,i
COc1ccc(OC)c(CN2CCNc3cc(Nc4ccccc4)ncc3C2)c1,i
Cc1cn2nc(C(=O)NCc3ccc(Cl)cc3)cc2c(N2CCCC2)n1,32µM*
Cc1oc2c(c1C(=O)NCCN1CCOCC1)CN(Cc1cccc(F)c1)CC2,i
Cn1cccc1CN1CCC2(CC1)CC(=O)Nc1ccccc1O2,i
SMILES,KDM5B inh
CCn1cnnc1CC1CCN(C(=O)NCc2ccccc2)C1 (centres undefined),i
COC(=O)c1cc(-c2ccc(F)cc2)nc2onc(C3CC3)c12,i
O=Cc1c[nH]c2cc(Br)ccc12,i
CNC(=O)[C@@H]1CN(C(=O)c2ccc(C)[nH]c2=O)C[C@H]1c1nc(COC)no1,25µM*
Cc1c(NC(=O)CN(c2cc(Cl)ccc2Cl)S(C)(=O)=O)c(=O)n(-c2ccccc2)n1C,i
O=C(OCCCc1ccccc1)c1cccnc1,i
Cc1ccc(S(=O)(=O)N[C@H]2CO[C@H]3[C@@H]2OC[C@@H]3n2nnnc2Oc2ccc(-n3cncn3)cc2)cc1,i
Cc1cc(C)cc(NC(=O)CC(=O)N2CCN(C)C3(CCN(C)CC3)C2)c1,i
COc1ccc(CNC(=O)c2cc(C)nn2-c2ccccc2)cc1,i
NC(=O)c1cc(C(=O)O)c[nH]1,i
CC(C(=O)Nc1ccc(OC(F)(F)F)cc1)N1CCN(c2ccc([N+](=O)[O-])c3cnccc23)CC1 (centres undefined),i
CC(=O)Nc1cccc(-c2ncc3c(n2)OCCN(c2ccccc2)C3=O)c1,i
COC(=O)[C@@H]1Cc2ncn(Cc3ccc(Cl)cc3)c2CN1C(=O)CC(C)(C)CC(=O)O,i
Cn1cc(CN2CCNc3cc(Nc4ccccc4)ncc3C2)cn1,i
Cc1ccc(-c2ccc3nnc(CNC(=O)c4cccnc4)n3n2)cc1,32µM*
COc1ccc(Cl)cc1C(=O)NNC(=O)C1CCCC(C(F)(F)F)C1 (centres undefined),i
Cc1ccc(C(=O)N2CCN(c3cc(-c4ccccc4)[nH]n3)CC2)cc1F,i
Cc1ccc(-c2cc(C(=O)N3CCN(C)CC3)c3ccccc3n2)s1,i
Cc1nc(C)c(C(=O)N(C)C2CCc3nn(CC4CC4)c(=O)n3CC2)s1 (centres undefined),i
Cc1cc(C)c(CNC(=O)c2nc(-c3ccnn3C)cc3c2ccn3C(C)C)c(=O)[nH]1,32µM*
Cn1ncc2c(NC3CCC(c4ccccc4)CC3)ncnc21 (centres undefined),i
